NR3A LBD binder: NR3A (human) ligand-binding domain modulation; NR3A LBD differential scanning fluorimetry, Tm shift; 0% = protein alone, 100% = glycine-bound protein; Tm shift relative to glycine control, % at 25 µM; actives 2.5% (n = 340,000);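 active = melting temperature shift of at least 10% of the positive control shift, at one fixed dose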
NadD block: blocks S. aureus nicotinate mononucleotide adenylyltransferase; purified NadD enzyme, colorimetric absorbance read-out; inhibition, % at 20 µM; actives 0.78% (n = 360,000); in the data active = inhibition above about 26%
SKN-1 block: C. elegans SKN-1 inhibition | C. elegans VP596 Pgst-4::GFP/RFP ratio, acrylamide-induced, 24 h | inhibition, % at 21.8 µM | actives 0.49% (n = 360,000) | AID 624304;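 active = interference check ratio from 0.5 to 1.5 plus GFP to RFP signal ratio inhibition reaching or exceeding a fixed threshold, cut at about 30% in these data, passing the limit was not always enough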
SMARCA2 activ: activators of SMARCA2 function | MG213 cells, MMTV-luciferase reporter, dexamethasone, overnight | activation, % at 9.1 µM | actives 1% (n = 370,000); in the data active = activation above about 7.8%;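 note: 0% = vehicle wells and 100% = reference activator wells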
Vif imaging: blocks HIV Vif function. HEK293T cells, Vif self-association by quenched fluorescence, imaging, 24 h. inhibition, % at 7.49 µM. actives 0.35% (n = 340,000). AID 602346; in the data active = inhibition above about 50%, passing the limit was not always enough
esBAF inh: inhibitors of esBAF chromatin remodeling in mouse ES cells; reporter increase, % at 12.5 µM; Bmi1-luciferase knock-in reporter, 24 h; 100% = twice the neutral-well signal; AID 602393; actives 2% (n = 350,000); in the data active = activation above about 40%;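 note: 0% = median of the plate's neutral control wells and 100% = double that signal; a rise in the Bmi1 reporter signal indicates esBAF inhibition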
NadD inh conf: confirmation of Staphylococcus aureus NadD inhibitors | shares compounds with NadD block | purified S. aureus NadD, colorimetric enzyme assay | inhibition, % at 20 µM | actives 13% (n = 2,000) | AID 624309; in the data active = inhibition mostly above about 42%, no sharp cut-off; inactive = mostly below about 42%
The depositor's hits bear a star; . = no result shown; ! = not confirmed by another sample. Only some compounds are listed: those with a hit (about 5.2% of all), similar ones and a draw of the others.

SMILES | NR3A LBD binder | NadD block | SKN-1 block | SMARCA2 activ | Vif imaging | esBAF inh | NadD inh conf
O=[N+]([O-])c1ccc(/C=N/Nc2nc(N3CCCCCC3)nc(N3CCCCCC3)n2)o1 | -7 | 65* | 7 | -4 | 2 | -16 | 18
Cc1cccc(C)c1NC(=O)C1C(c2ccc3c(c2)OCO3)=Nc2ccccc2N1C(=O)c1cccc(C(F)(F)F)c1 (stereo unspecified) | . | . | 1 | -7 | . | . | .
CO[C@H]1CN(C)C(=O)c2ccc(NC(=O)c3ccc(F)cc3)cc2OC[C@H](C)N(C(C)=O)C[C@H]1C | . | . | . | . | . | -3 | .
O=C(O)c1cccc(NC(=S)N/N=C/c2ccccc2OCc2cccc(Br)c2)c1 | -12 | 51* | -10 | 4 | -7 | 11 | 72*
O=C(Cn1c2ccccc2c(=O)c2ccccc21)N/N=C/c1cc([N+](=O)[O-])ccc1N1CCCCCC1 | -7 | 50* | 7 | -1 | 5 | 15 | 3
CC(=O)c1ccccc1NC(=O)CN1C(=O)CS/C1=C\c1nc(-c2ccc(C)cc2)cs1 | 1 | 46* | 11 | 5 | 0 | . | 2
COCC(=O)Nc1ccc2c(c1)C(=O)N(C)[C@H]1CC[C@H](CC(=O)NCc3cccc(F)c3)O[C@H]1CO2 | . | . | . | . | . | 2 | .
CCCCCCc1cc2cc(S(=O)(=O)c3ccc(Cl)cc3)c(=O)oc2cc1O | 106* | 36* | 14 | 0 | 12 | -10 | 2
C[C@@H]1CN([C@@H](C)CO)C(=O)c2cc(NC(=O)CCCN(C)C)ccc2O[C@@H](C)CCCCO[C@H]1CN(C)S(=O)(=O)c1cccs1 | . | . | . | . | . | -1 | .
CC(C)C(=O)Nc1ccc2c(c1)C(=O)N(C)[C@H]1CC[C@@H](CC(=O)NCc3ccc(F)cc3)O[C@H]1CO2 | . | . | . | . | . | 4 | .
COc1ccc(/C=C/C(=O)NCC(=O)N/N=C/c2cc(Br)ccc2OCc2ccccc2)cc1 | 0 | 28* | 8 | 0 | -5 | . | -1
COCC(=O)Nc1ccc2c(c1)C(=O)N(C)[C@H]1CC[C@H](CC(=O)NCCc3ccccc3)O[C@@H]1CO2 | . | . | . | . | . | 0 | .
CCN(CC)c1ccc(/C=N/NC(=O)c2nnn(-c3nonc3N)c2-c2ccc(C)cc2)cc1 | 4 | 47* | 1 | -1 | 6 | -11 | 25
Cc1ccc(S(=O)(=O)Nc2ccc3c(c2)C(=O)N([C@H](C)CO)C[C@H](C)[C@H](CN(C)S(=O)(=O)c2ccc(C)cc2)O3)cc1 | . | . | . | . | . | 0 | .
CC(=O)c1cccc(NC(=S)NC(=O)c2ccccc2)c1 | -1 | -1 | 1 | -1 | -3 | . | .
COc1ccc2c(Cl)c(C(=O)NCCCn3ccnc3)sc2c1Cl | 1 | 36* | 7 | 1 | -10 | . | 7
COc1ccc(C2Nc3ccccc3C(=O)N2Cc2ccco2)cc1CN1C(=O)c2ccccc2C1=O (stereo unspecified) | -2 | 39*! | 4 | -1 | 3 | 5 | 22
Cc1cccc(N2CCN(C(=O)c3ccc4nc(-c5ccco5)c(-c5ccco5)nc4c3)CC2C)c1 (stereo unspecified) | -8 | 42* | 5 | -5 | -1 | 2 | 8
COc1ccc(C(=O)Nc2cccc(/C=C(\CCC(=O)O)c3nc4ccccc4s3)c2)cc1 | -6 | 55* | 6 | 2 | -3 | 20 | 29
C[C@H](CO)N1C[C@H](C)[C@H](CN(C)S(C)(=O)=O)Oc2ccc(NC(=O)NC3CCCCC3)cc2CC1=O | . | . | . | . | . | -6 | .
Clc1cccc(Cc2c(-c3cccc(Br)c3)nc3ccc(Br)cn23)c1 | . | 30* | 14 | 0 | . | 31 | 44
C[C@@H](NC(=O)[C@@H]1[C@@H](CO)[C@@H]2Cn3c(cccc3=O)[C@@H]2N1Cc1cccnc1)c1ccccc1 | . | . | . | . | . | 0 | .
CN(C)C(=O)C[C@@H]1CC[C@H](NC(=O)Nc2cccc(F)c2)[C@@H](CO)O1 | . | . | . | . | . | -1 | .
N#C/C(=C\c1ccc(-c2ccccc2[N+](=O)[O-])o1)C(=O)Nc1nc(-c2cccs2)cs1 | 12* | 34* | 9 | -1 | -4 | . | -5
CC(=O)Nc1ccc(S(=O)(=O)NCCC(=O)Nc2ccc(C)c(Cl)c2)cc1 | 5 | -2 | 0 | 2 | 7 | . | .
SMILES | NR3A LBD binder | NadD block | SKN-1 block | SMARCA2 activ | Vif imaging | esBAF inh | NadD inh conf
Cc1cc2nc(-c3ccccc3)c(Cc3cccc(Cl)c3)n2c(C)c1Br | . | 38* | 8 | -3 | . | . | 26
CCc1nnc(NC(=O)c2cc(S(=O)(=O)N3CCN(c4ccccc4)CC3)ccc2Cl)s1 | -10 | 31* | -11 | -1 | 6 | 4 | 29
COc1cc(/C=C(\C#N)c2nc3ccccc3[nH]2)c([N+](=O)[O-])cc1OCc1ccccc1 | 3 | 40* | 2 | -2 | -26 | 36 | 17
Cc1sc(NC(=O)c2ccco2)c(C(c2cccnc2)N2CCN(C)CC2)c1C (stereo unspecified) | 0 | 2 | 17 | 0 | -14 | 20 | .
COc1cc(/C=c2\sc3n(c2=O)C(c2ccccc2)C(c2ccccc2)=NN=3)ccc1O (stereo unspecified) | 8 | 29* | -7 | -1 | 6 | 7 | 51*
O=C(O)C1CCCCC1C(=O)Nc1nc(-c2ccc(Cl)s2)cs1 (stereo unspecified) | 1 | 9 | -12 | 3 | 4 | . | .
C[C@H]1CCCCO[C@H](CN(C)C(=O)CCCN(C)C)[C@@H](C)CN([C@@H](C)CO)C(=O)c2cc(NS(=O)(=O)c3ccc(F)cc3)ccc2O1 | . | . | . | . | . | 10 | .
O=C(Nc1ccccc1F)N[C@H]1CC[C@H](CCNS(=O)(=O)c2ccc(F)cc2)O[C@H]1CO | . | . | . | . | . | 6 | .
CCCNC(=O)[C@H]1N[C@H]2c3ccc(-c4cccc(F)c4)c(=O)n3C[C@H]2[C@@H]1CO | . | . | . | . | . | 1 | .
Cc1noc(C)c1S(=O)(=O)Nc1ccc2c(c1)C(=O)N([C@H](C)CO)C[C@@H](C)[C@@H](CN(C)C(=O)Nc1ccc3c(c1)OCO3)O2 | . | . | . | . | . | 0 | .
Cc1ccc([N+](=O)[O-])cc1S(=O)(=O)Nc1ccc(-c2ccc(N3CCCC3)nn2)cc1 | 5 | 38* | -2 | -1 | 3 | 16 | 37
O=C(N/N=C/c1cc([N+](=O)[O-])ccc1Cl)c1cc(-c2ccccc2)nc2ccccc12 | -1 | 36* | 1 | 4 | -23 | . | -1
C[C@@H]1CN([C@@H](C)CO)C(=O)Cc2cc(NC(=O)C3CC3)ccc2O[C@@H]1CN(C)S(=O)(=O)c1cn(C)cn1 | . | . | . | . | . | 2 | .
COc1ccc(O)c(C(=O)CC(=O)c2ccc(F)cc2)c1 | -6 | -5 | 6 | 1 | . | . | .
CC=Cc1ccc2n(c1=O)C[C@H]1[C@H](CO)[C@@H](C(=O)NCc3ccccc3F)N(CCC)[C@@H]21 (mixture of isomers) | . | . | . | . | . | 1 | .
COc1ccc(NC(=S)N(CCC(C)C)C2CCN(C(C)C)CC2)cc1 | 0 | -7 | -4 | -1 | 3 | 2 | .
O=C(C[C@H]1C[C@H]2c3cc(NS(=O)(=O)c4ccc(F)cc4)ccc3O[C@H]2[C@@H](CO)O1)NCc1ccncc1 | . | . | . | . | . | -2 | .
CCOc1cc(/C=C(\CC(=O)O)c2nc3ccccc3s2)ccc1OCC(=O)Nc1cccc(C(F)(F)F)c1 | -2 | 37* | 10 | -1 | -8 | -7 | 12
C[C@H](NC(=O)[C@@H]1[C@@H](CO)[C@@H]2Cn3c(cccc3=O)[C@H]1N2Cc1ccccc1)c1ccccc1 | . | . | . | . | . | -6 | .
CC1CCCC(C)N1CCCNC(=O)c1ccc2nc(N3CCOCC3)sc2c1 (stereo unspecified) | -1 | 3 | -10 | 0 | -10 | -2 | .

Assay outcomes deposited in PubChem by several laboratories.
